Screening results deposited in PubChem BioAssay by National Center for Advancing Translational Sciences (NCATS).
Most compounds without a hit are left out; they make up all but 2.4% or so of the library.
POLI inh: DNA polymerase iota (human) inhibition | Pol iota fluorescent replication assay, 10 min | 1% of 390,000 active | Q9UNA4 | AID 588590 | Potency, µM (doses to about 115 µM), most hits filed as inhibitors
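Pol iota at 10 nM preincubated 15 min with compounds at room temperature; reaction started with fluorescent substrate, 50 nM final. Fluorescence read kinetically at 0 and 10 min; buffer-only wells as negative control.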
POLH inh: blocks human DNA polymerase eta activity | Q9Y253 | Potency, µM (top dose mostly 114 µM), most hits filed as inhibitors | AID 588591 | recombinant Pol eta, fluorescent DNA replication assay | 1.2% of 390,000 active
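Fluorescent replication assay: 50 nM final substrate added after a 15 min room-temperature compound preincubation with 10 nM enzyme. Signal taken at 0 min and again at 10 min.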
Pol beta inh: DNA polymerase beta (human) inhibition; 1.3% of 340,000 active; Potency, µM (doses to about 114 µM), most hits filed as inhibitors; Pol beta primer extension/strand displacement, fluorescence kinetic
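Reaction started by 50 nM substrate onto compound-treated Pol beta (10 nM, 15 min preincubation, room temperature); plates read at 0 min and 10 min. Normalized concentration-effect data fitted by four-parameter Hill equation.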
FEN1 inhibitor: blocks human flap endonuclease 1; P39748; Recombinant FEN1 flap cleavage, fluorescence, 15 min; Potency, µM (series often up to 114 µM), most hits filed as inhibitors; 0.35% of 390,000 active; further: nearly all actives have a fitted effect of over 65% in size
Target sequence (P39748 whole entry, looked up): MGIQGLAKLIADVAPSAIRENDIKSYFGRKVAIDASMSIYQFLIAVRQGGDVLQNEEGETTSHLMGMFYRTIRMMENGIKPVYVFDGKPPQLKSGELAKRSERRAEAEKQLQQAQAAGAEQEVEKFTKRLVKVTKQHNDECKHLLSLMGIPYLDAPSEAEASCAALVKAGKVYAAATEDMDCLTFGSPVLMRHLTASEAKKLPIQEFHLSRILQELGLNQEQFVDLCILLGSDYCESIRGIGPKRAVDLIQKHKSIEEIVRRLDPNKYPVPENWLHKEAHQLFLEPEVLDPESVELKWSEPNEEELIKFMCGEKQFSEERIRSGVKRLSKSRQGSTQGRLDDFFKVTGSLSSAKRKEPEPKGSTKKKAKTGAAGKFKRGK
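Reaction started by adding substrate (50 nM final) to 10 nM enzyme after 15 min room-temperature compound preincubation. Reads at 0 and 15 min, with data normalized and fitted to a four-parameter Hill equation.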
WRN helicase inh: WRN helicase (human) inhibition; Q14191; WRN helicase unwinding, fluorescent forked duplex, kinetic; Potency, µM (top dose mostly 114 µM), actives largely listed as inhibitors; 0.46% of 360,000 active; further: nearly all actives have a fitted effect of over 55% in size
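Screening of the MLSMR collection measured strand separation of a quenched forked DNA duplex (100 nM) by 20 nM WRN with 2 mM ATP, all final. Compounds were preincubated with enzyme 15 min at room temperature.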
Pol kappa inh: inhibitors of human DNA polymerase kappa | Q9UBT6 | purified Pol kappa, fluorescent DNA synthesis assay, 10 min | Potency, µM (titrated, usually from 107 µM), most hits filed as inhibitors | 0.53% of 400,000 active | AID 588579
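10 nM Pol kappa was preincubated with compounds for 15 min at room temperature. Reaction started with 50 nM (final) substrate. Fluorescence read kinetically at 0 and 10 min.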
Large screens that a line does not name were inactive; ! = a repeat was not active. The call rests on the fitted dose curve; in most records, active means well fitted curve in the direction sought with a large enough effect; inconclusive means small, poorly fitted or top-dose-only effect, or another doubt; inactive means no such curve, though single readings can be large; an effect the other way counts as inactive or inconclusive.

O=C1N=c2ccccc2=C1c1sc(=S)n(NC(=O)c2cccc(O)c2)c1O	POLI inh inconclusive, POLH inh inconclusive
Nc1c(C(=O)Nc2nccs2)sc2nc(-c3cccs3)cc(C(F)(F)F)c12	POLH inh inconclusive, Pol beta inh 45µM
CCCC1=NN2C(=N)/C(=C\c3ccc(OCCOc4ccc(NC(C)=O)cc4)c(OC)c3)C(=O)N=C2S1	POLH inh 79µM, Pol beta inh inconclusive
COc1ccc(CCNC(=O)CSCc2c(F)cccc2Cl)cc1OC	none
C=C1CCC(C)C(C)(CCC2=CCOC2=O)C/C=C\C=C/1C(=O)O (centres undefined)	POLI inh inconclusive, POLH inh 28µM, Pol kappa inh inconclusive
CC1CCC(NC(=O)C2(C)Cc3ccccc3C(=O)N2Cc2ccc(F)cc2)CC1 (centres undefined)	none (no result: POLH inh, WRN helicase inh)
O=S(=O)(NNc1nccc(C(F)(F)F)n1)c1cccc(Cl)c1Cl	POLI inh inconclusive
COc1cc(/C=N/N2C(=O)CSC2=S)ccc1O	POLI inh 13µM, FEN1 inhibitor inconclusive, WRN helicase inh inconclusive, Pol kappa inh 79µM
COc1ccc(OC)c(-c2nnc3n2N=C(c2ccc(OC)c(OCC4CC4)c2)CS3)c1	Pol kappa inh inconclusive (no result: Pol beta inh, WRN helicase inh)
C#CCOCCOCCOCCNc1nc(N2CCN(C(=O)CCCCCCCCCCNC(=O)[C@H](CCCCN)n3cc(C[C@@H](C)CC)nn3)CC2)nc(N2CCN(C(=O)CCCCCCCCCCNC(=O)[C@@H]([C@H](C)O)n3cc(C)nn3)CC2)n1	POLH inh 79.4µM, FEN1 inhibitor 31.6µM, WRN helicase inh 50.1µM (no result: Pol beta inh)
O=C1CSC(=S)N1/N=C/c1cc(Br)c(O)c(Br)c1	POLI inh 14µM, POLH inh 11µM, Pol beta inh 20µM, FEN1 inhibitor 22µM, WRN helicase inh 20µM, Pol kappa inh 16µM
COc1ccc(-n2c(=O)c3c4c(sc3n(CC(=O)Nc3cc(C)[nH]n3)c2=O)CCC4)c(OC)c1	POLI inh 79µM
Cc1ccc(NC(=O)NC2=NN(c3ccccc3)C(=O)/C2=C2/CCCN2C)cc1	POLI inh inconclusive
CC1Cc2ccccc2N1C(=O)COC(=O)c1ccco1 (centres undefined)	none (no result: POLI inh, Pol beta inh, FEN1 inhibitor, Pol kappa inh)
Cc1ccc2ccc(C(Nc3ccccn3)c3ccccc3)c(O)c2n1 (centres undefined)	none
CCO[C@H]1OC(C(N)=O)=C[C@@H](C)[C@@H]1CCCO	none
C[C@@H]1C[C@@H]2OC(=O)[C@]3(C)[C@H]2[C@@H](OC3(C)O)[C@]2(C)C(=O)C=C[C@H]12 (some centres undefined)	POLI inh inconclusive, Pol beta inh inconclusive
Cc1cc(NC(=O)CSc2nc3c(C)cccc3cc2C)no1	none
COCCN(C(=O)COC(=O)/C=C/c1ccc(C)o1)c1c(N)n(Cc2ccccc2)c(=O)[nH]c1=O	POLI inh 79µM
COCCN1Cc2cccc(C(=O)Nc3cc(C)cc(C)c3)c2C1=O	none
CCOc1ccc(NS(=O)(=O)c2ccc3[nH]cc(C(=O)N(CC)CC)c(=O)c3c2)cc1	POLI inh inconclusive, POLH inh 20µM
CCOc1ccc2nc3ccc4[nH]onc4c3c2c1	none (no result: Pol beta inh)
C[C@@H]1NC(=O)c2cc([N+](=O)[O-])cc(I)c2OCC[C@@H](C(=O)NC(CC(=O)O)C(N)=O)NC(=O)[C@H](CCC(=O)O)NC1=O (some centres undefined)	POLI inh inconclusive, POLH inh 18µM, Pol kappa inh inconclusive
CCOc1cccc(-c2nn3c(-c4ccco4)nnc3s2)c1	POLH inh 20µM
CCN(CC(=O)Nc1ccc(NC(C)=O)cc1)C(=O)c1cccc(-n2cccc2)c1	POLI inh 56µM, POLH inh inconclusive (no result: Pol beta inh)
COc1cc(N2Cc3ccccc3C2)ccc1C=O	POLI inh inconclusive, POLH inh inconclusive, Pol beta inh 11µM
O=C(COC(=O)c1n[nH]c2ccccc12)NC(=O)NC12CC3CC(CC(C3)C1)C2	POLH inh inconclusive, Pol beta inh 35µM
Cc1cc2c(=O)c(C(=O)c3ccncc3)cn(CC(=O)Nc3cccc(C)c3C)c2cc1C	POLI inh inconclusive, Pol beta inh 40µM (no result: WRN helicase inh)
Cc1ccc(C(C)C)c(OCCSc2nc(-c3ccccc3F)nc3cc(=O)[nH]n23)c1	POLI inh inconclusive, POLH inh inconclusive, Pol beta inh 16µM, FEN1 inhibitor inconclusive (no result: WRN helicase inh)
CCN(CC)c1nc(C)c(C(=S)Nc2cc([N+](=O)[O-])ccc2Cl)s1	none
CCOC(=O)c1ccc2[nH]c3c(c2c1)CCCC3	none
OC[C@@H]1CN(Cc2ccc3c(c2)OCO3)C[C@H](n2cnc3c(NC4CCCC4)ncnc32)O1	none (no result: POLI inh, POLH inh, Pol beta inh, FEN1 inhibitor, Pol kappa inh)
CC1Cc2ccccc2N1C(=O)COC(=O)c1ccc([N+](=O)[O-])o1 (centres undefined)	POLI inh inconclusive, POLH inh inconclusive, FEN1 inhibitor 28µM (no result: Pol beta inh)
N#Cc1c(-c2cccc(Br)c2)cc(-c2ccco2)[nH]c1=O	POLI inh inconclusive, POLH inh 50µM, Pol beta inh 18µM, WRN helicase inh inconclusive
COc1ccccc1NC(=O)Cc1coc2cc(C)ccc12	none
Cc1ccsc1-c1nc(CSCC(=O)NCc2ccc3c(c2)OCO3)c(C)o1	none
CC(C)(C)C(=O)c1sc2nc(-c3cccs3)cc(C(F)(F)F)c2c1N	WRN helicase inh 100µM
O=C1/C(=C\c2cc(Br)cc(Br)c2O)SC(=S)N1Cc1ccccc1	POLI inh 3.2µM, POLH inh 79µM, Pol beta inh 35µM, FEN1 inhibitor inconclusive, WRN helicase inh 40µM
COc1cccc(-c2nc(CS(=O)(=O)CC(=O)Nc3cc(OC)ccc3OC)c(C)o2)c1	none
Cc1cc(-c2nn3c(-c4ccccc4)nnc3s2)c2ccccc2n1	POLI inh 79µM, Pol beta inh inconclusive
CNc1ccc(Br)cc(C(=O)/C=C/c2ccc(Cl)cc2Cl)c1=O	POLI inh inconclusive, POLH inh 50µM, Pol beta inh 32µM
Cc1csc2nc(CSc3nc4ccccc4o3)cn12	POLI inh inconclusive
COc1cc2c(cc1OC)C(C)N(C(=O)c1c(-c3ccccc3)noc1C)CC2 (centres undefined)	none
COc1ccc(Oc2ccc(/C=C/C(=O)c3cccc(OC)c3)cc2[N+](=O)[O-])cc1	FEN1 inhibitor inconclusive
COc1cc(NC(=O)c2cnc(N)s2)cc(C(=O)Nc2cccc(C(F)(F)F)c2)c1	POLI inh 2.2µM, FEN1 inhibitor 56µM
O=C1C=CC(=O)N1c1ccccn1	none (no result: Pol beta inh)
CCOc1ccc2oc(C(=O)Nc3nccs3)c(C)c2c1	POLH inh 22.4µM (no result: Pol beta inh)
O=C(O)c1ccc2[nH]c3c(c2c1)CSCC3	POLH inh 8.9µM, Pol beta inh inconclusive, Pol kappa inh inconclusive
Cc1sc2nc3n(c(=O)c2c1C)CCCS3	none
